High-throughput results from PubChem.
A selection: hits, their analogues and other compounds. The true share with any hit is near 2.7%.
BRCA1 expr up: qHTS Assay to Identify Small Molecule Activators of BRCA1 Expression; MCF7-BRCA1-FFLuc reporter, luminescence, 48 h; response scale: scaled: vehicle 0%, 10 µM genistein 100%; AID 624202, 2012; actives 1.1% (n = 380,000); Potency, µM (highest dose often 46.1 µM), most hits filed as activators; also: nearly all actives have a fitted effect of over 80% in size
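Cells: MCF7-BRCA1-FFLuc, 2000/well. Exposure: 48 h, 37 °C, 5% CO2. Read: luminescence, 15 min post-substrate. Controls: genistein 10 microM (maximal activation), DMSO (neutral).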
GLP1R inv ag: qHTS of GLP-1 Receptor Inverse Agonists (Inhibition Mode) | Glucagon-like peptide 1 receptor (Homo sapiens), P43220 | HEK293 GLP-1R CRE-luciferase, luminescence, 24 h; GLP-1R form is constitutively active | Potency, µM (doses to about 38.3 µM), hits mostly inhibitors | actives 1.6% (n = 410,000); also: nearly all actives have a fitted effect of over 55% in size
Target sequence (P43220 whole entry, looked up): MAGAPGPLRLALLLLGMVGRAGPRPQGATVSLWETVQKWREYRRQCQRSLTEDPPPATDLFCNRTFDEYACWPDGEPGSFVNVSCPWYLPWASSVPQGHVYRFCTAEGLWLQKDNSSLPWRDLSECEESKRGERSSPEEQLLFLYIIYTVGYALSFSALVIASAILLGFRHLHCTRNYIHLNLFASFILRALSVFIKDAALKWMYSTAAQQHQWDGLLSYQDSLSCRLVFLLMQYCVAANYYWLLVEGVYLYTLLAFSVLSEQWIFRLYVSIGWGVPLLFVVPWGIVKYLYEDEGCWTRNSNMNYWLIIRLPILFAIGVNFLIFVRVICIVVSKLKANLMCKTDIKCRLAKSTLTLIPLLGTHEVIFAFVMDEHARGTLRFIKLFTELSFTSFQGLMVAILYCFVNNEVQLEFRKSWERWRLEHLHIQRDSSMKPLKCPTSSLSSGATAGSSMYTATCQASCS
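Assay principle: reduced luminescence from a cAMP-responsive reporter in HEK293 cells co-expressing a constitutively active GLP-1R. Conditions: 24 hr compound incubation, 37 deg C, 5% CO2.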
GLP-1R agonist: qHTS of GLP-1 Receptor Agonists. HEK293 GLP-1R CRE-luciferase, luminescence, 4-6 h; cells express a hypersensitive GLP-1R form. Potency, µM (doses to about 45.6 µM), actives largely listed as activators. Glucagon-like peptide 1 receptor (Homo sapiens), P43220. actives 0.007% (n = 380,000)
Integrin act MD: qHTS for Activators of Integrin-Mediated Alleviation for Muscular Dystrophy. alpha7betagal myoblasts, beta-gal FDG fluorescence, 48 h. Potency, µM (top dose mostly 38.3 µM), hits mostly activators. actives 0.064% (n = 350,000). AID 624291, 2012; also: nearly all actives have a fitted effect of over 60% in size
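alpha7betagal+/- myoblasts (passage 13, 250/well) treated 48 h at 37C with compounds at 1:260 dilution of DMSO stock. Lysed, then beta-galactosidase activity read as FDG fluorescence (ex 480/em 540) after 30 min, with pre-read for autofluorescence.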
GLP1R cytotox: qHTS of GLP-1 Receptor Inverse Agonists: Cytotox Screen; HEK293 cAMP-luciferase reporter cells, luminescence, 24 h; Potency, µM (series often up to 38.3 µM), usual class: inhibitors; actives 0.13% (n = 410,000); AID 624418, 2012;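 also: loss of luciferase light is scored as toxicity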
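Quantitative HTS format, 1536 wells, 200 cells/uL seeded. Compounds: 23 nL, 24 h, 37 °C. Detection: luciferase reagent, luminescence at 12 min RT; decreased signal taken as cytotoxic.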
Numbers stand for hits; . = inactive; ? = inconclusive; / = not tested or not shown. Calls follow the shape of the dose curve; as a rule, active = well fitted curve in the direction sought with a large enough effect; inconclusive = small, poorly fitted or top-dose-only effect, or another doubt; inactive = no such curve, though single readings can be large; an effect the other way counts as inactive or inconclusive.

SMILES	BRCA1 expr up	GLP1R inv ag	GLP-1R agonist	Integrin act MD	GLP1R cytotox
Cc1cccc(N2CCN(C(=O)c3c(C)oc4ncnc(N5CCCCC5)c34)CC2)c1C	.	?	/	/	.
Cc1ccc(C(=O)Nc2ccc(C(=O)OCc3cc(=O)n4c5c(sc4n3)CCCC5)cc2)cc1	/	.	/	/	.
Cc1cc(C)c(S(=O)(=O)Nc2ccc(-c3ccc(N4CCCCCC4)nn3)cc2)cc1C	/	13µM	/	/	.
Clc1ccc(Cn2nc(-c3ccccc3)nc2-c2ccccc2)cc1	?	7.9µM	.	.	.
CC(=O)N1CCN(CC(=O)Nc2ccc(C)c(S(=O)(=O)N(C)C)c2)CC1	.	.	.	.	.
COc1ccc(C2NC(=S)N3C(c4ccc(OC)c(OC)c4)NC(=S)N23)cc1OC (stereo not given)	/	/	.	/	/
COc1ccc(CN(C)C(c2ccccc2)c2nnnn2-c2ccccc2C)c(OC)c1C (stereo not given)	.	10µM	.	.	.
O=C(O)c1ccccc1N/N=C\c1ccnc2ccccc12	?	4.5µM	.	.	.
Cc1ccc(NC(=O)Cn2c(=O)c3ccccc3n3nncc23)cc1	.	.	.	/	.
CCN(CC)CCCOc1cc2nc(N3CCCN(C)CC3)nc(NC3CCN(C)CC3)c2cc1OC	.	/	/	/	/
O=C(NCc1ccc2c(c1)OCO2)Nc1ccc(Cl)cc1	11µM	.	.	.	.
COc1cccc(CNc2nc(NC(C)C)nc3ccsc23)c1OC	.	11µM	.	/	?
CCc1ccc2c(c1)NC(c1ccc(F)cc1)=NC(c1ccncc1)=N2	/	.	/	/	.
O=C(C1CCCN(S(=O)(=O)c2ccc(Cl)cc2)C1)N(Cc1cccs1)C1CC1 (stereo not given)	.	10µM	.	.	.
O=C(/C=C/c1ccc(F)cc1)N1CCCN(C(=O)/C=C/c2ccc(F)cc2)CC1	.	.	.	.	.
O=C(c1cc([N+](=O)[O-])ccc1Cl)N1CCc2ccccc21	.	?	.	?	.
O=C(Nc1ccccc1F)c1oc2ccccc2c1NC(=O)c1c(F)cccc1F	.	?	.	/	?
Cn1c(Oc2ccc(F)cc2F)c(C=O)c2ccccc21	.	?	.	.	.
CCc1cc2c(=O)n(-c3ccccc3)cnc2s1	18µM	.	.	.	.
CC12CCC(C(=O)N3CCc4ccccc43)(CC1=O)C2(C)C (stereo not given)	.	13µM	.	.	.
COc1ccc(NC(=S)N/N=C/c2ccc(F)cc2)cc1OC	?	?	.	.	5.6µM
COc1cccc(-c2noc(-c3cc(C(C)C)[nH]n3)n2)c1OC	/	.	/	/	.
S=C1Cc2ccccc2N1	.	1µM	.	.	.
CCOC(=O)C(c1ccccc1)C(Nc1ccc(F)cc1)c1ccccn1 (stereo not given)	.	10µM	.	.	.
COc1ccc(C(=O)N2CCN(c3nc(C4CC4)nc4sc(C)c(C)c34)CC2)cc1	.	?	.	.	.
SMILES	BRCA1 expr up	GLP1R inv ag	GLP-1R agonist	Integrin act MD	GLP1R cytotox
CCc1ccc(NC(=O)c2ccc3c(O)c(S(=O)(=O)c4ccc(Cl)cc4)c(=O)[nH]c3c2)cc1	/	.	/	/	.
COc1cccc(-c2ccc(-c3noc(-c4cccs4)n3)c(OC)n2)c1	.	.	.	.	.
CO[C@H](C(=O)[C@@H](O)[C@@H](C)O)C1Cc2cc3cc(O[C@H]4C[C@@H](O[C@H]5C[C@@H](O)[C@H](O)[C@@H](C)O5)[C@@H](O)[C@@H](C)O4)c(C)c(O)c3c(O)c2C(=O)[C@H]1O[C@H]1C[C@@H](O[C@H]2C[C@@H](O[C@H]3C[C@](C)(O)[C@H](O)[C@@H](C)O3)[C@H](O)[C@@H](C)O2)[C@H](O)[C@@H](C)O1 (stereo not given in full)	/	/	.	/	/
CN1C(=S)SC(N(O)C(=O)Nc2ccc(Cl)c(Cl)c2)C1(C)C (stereo not given)	.	10µM	.	.	.
COC(=O)c1ccccc1NC(=O)c1ccc(CN2CC(=O)N3CCCCC3C2=O)cc1 (stereo not given)	/	.	/	/	.
Cc1cnc(C(=O)OCC(=O)Nc2ccc(OCc3ccccc3)cc2)cn1	10µM	.	.	.	.
CCN1C/C(=C\c2cccc([N+](=O)[O-])c2)C(=O)/C(=C/c2cccc([N+](=O)[O-])c2)C1	.	?	.	.	5µM
Cc1ccc2nc(-c3ccc(C)c(NC(=O)COc4ccc(Br)cc4)c3)oc2c1	.	/	/	/	/
Cc1cc(C(=O)CSc2nnnn2C)c(C)n1Cc1ccco1	4.47µM	.	.	.	.
COc1ccccc1C1=NC(c2ccc(C)cc2)N=C1C (stereo not given)	10µM	?	.	.	.
Cn1c(-c2ccccc2O)cc2ccccc21	.	10µM	.	.	.
COc1cc(/C=N\NC(=O)CC#N)ccc1OC/C=C/c1ccccc1	.	13µM	.	.	.
c1ccc2c(c1)-c1cccc3cncc-2c13	.	.	.	.	.
COc1ccc(C2C(=O)N(C3CCCCCC3)CC(=O)N2Cc2ccc(C)cc2)cc1OC (stereo not given)	/	.	/	/	.
Brc1ccc2c(c1)C(C1=NCCN1)c1ccccc1CS2 (stereo not given)	.	1.4µM	.	.	.
CC(C)N(Cc1ccccc1)c1ncnc2c1nnn2C	/	.	/	/	.
Cc1ccc(C)c(N2CCN(CCCNC(=O)c3ccc4nc(N5CCCCC5)sc4c3)CC2)c1	?	.	/	/	.
Cc1cccc(OCC(=O)NCc2ccccc2)c1	.	.	.	.	.
Cc1ccc(CN(C(=O)COc2ccc(Cl)c(C)c2)c2ccccn2)o1	.	?	/	/	.
CCCCCCn1c(=O)n2n(c1=O)[C@@H]1CN(S(=O)(=O)c3ccc(C)cc3)C[C@]1(O)[C@@H](OC(=O)NCc1ccccc1)C2	.	11µM	.	.	.
CC1CCN(C(=O)C(C)OC(=O)c2ccc(S(C)(=O)=O)c([N+](=O)[O-])c2)CC1 (stereo not given)	.	/	/	/	/
CCOc1ccccc1CNC(=O)CN1C(=O)c2cccnc2Oc2ccc(C)cc21	/	?	/	/	.
NS(=O)(=O)c1ccc(CCNC(=O)c2ccc(Br)s2)cc1	.	.	.	?	.
COc1ccc2sc(NCc3ccccc3)nc2c1	2.8µM	?	.	.	.
Cc1nc(-c2ccc(NC(=O)c3ccco3)cc2)cs1	?	1µM	.	.	.
SMILES	BRCA1 expr up	GLP1R inv ag	GLP-1R agonist	Integrin act MD	GLP1R cytotox
CC(C)C(=O)Nc1ccccc1C(=O)OCc1cc(=O)n2nc(C3CC3)sc2n1	/	.	/	/	.
CCOc1ccc(CN2CCN(Cc3cc4c(cc3Cl)OCO4)CC2CCO)cc1 (stereo not given)	.	7.94µM	.	.	.
COc1ccccc1NC(=O)Cn1c(=O)n(Cc2cccs2)c(=O)c2cccnc21	.	.	/	/	.
Cc1cccc(NC(=S)N/N=C/c2cccc(O)c2)c1C	.	7.9µM	.	.	?
COc1ccc(C)cc1NC(=O)C1CCN(C(=O)c2ccc(C(C)(C)C)cc2)CC1	.	8.9µM	.	.	.
N#C/C(=C\c1ccc(OCc2cccc(C(=O)O)c2)cc1)C(=O)NCc1ccco1	.	8.9µM	.	.	.
O=C(Nc1ccc(NC(=O)N2CCN(c3ccccc3O)CC2)cc1)N1CCN(c2ccccc2O)CC1	.	5µM	.	.	.
